Results taken from PubChem BioAssay (NCI).
Several values for one entry are separate records, joined by “and”; a condition that tells them apart may be missing. Equal entries are not always repeated. Compounds without any hit were thinned out: in the full panel of roughly 83,000, 20% have a hit.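 The endpoint reported here, percent growth, reads 100 for growth as untreated, 0 for no net growth and -100 for all cells dead.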 Activity calls are given as the source filed them. The calls were made as follows: active = growth percent below 10; inactive = the rest.

Each compound was assayed on HL-60(TB) leukemia (assay: NCI-60 one-dose screen, 48 h (100 = growth as untreated, 0 = no growth, -100 = all killed)). Conditions: 10 µM unless noted.

| Structure (SMILES) | growth |
| --- | --- |
| COC(=O)CCCNc1c(-c2c(O)c(O)cc3c(O)c(-c4c(C)cc5c(-c6nc7ccccn7c6NCCCC(=O)OC)c(O)c(O)cc5c4O)c(C)cc23)nc2ccccn12 | 91.7% (inactive) |
| COc1ccc(-c2nn(-c3ccccc3)cc2/C=C2/SC(=S)N(C)C2=O)cc1 | 95.8% (inactive) |
| CNC(=O)c1c(NC(=O)c2ccc(C(F)(F)F)cc2)sc2c1CCC(=O)C2 | -16.5% (active) |
| COc1ccc(/C=N/C2=C(C#N)C(c3ccccc3[N+](=O)[O-])c3ccc4ccccc4c3O2)cc1 (configuration not stated) | 100% (inactive) |
| CCO/C=N/C1=C(C#N)C(c2ccc(OC)cc2)c2sc3c(F)cccc3c2O1 (configuration not stated) | -9.87% (active) |
| CC1(C)CC(=O)c2cc3c(N)c(C(=O)Nc4ccc(Cl)cc4)sc3nc2C1 | 107% (inactive) |
| Brc1c(-c2ccncc2)nc2n1CCS2 | 44.4% (inactive) |
| CCc1c(C)c2cc(-n3c(-c4ccc(OC)cc4)csc3=N)c(O)c(C)c2oc1=O | -28.2% (active) |
| N#Cc1c(C(F)(F)F)cc(Nc2ccc3nc(NCCN4CCCC4)oc3c2)n2c1nc1ccccc12 | 86.6% (inactive) |
| COc1ccc(Cl)cc1Nc1nc(C(F)(F)F)ccc1C(=O)N/N=C/c1cc(OC)c(OC)c(OC)c1 | -32.3% (active) |
| O=S(=O)(CC(O)(c1ccccc1)c1ccccc1)CC(O)(c1ccccc1)c1ccccc1 | 108% (inactive) |
| COc1ccc2c(c1)sc1nc(-c3ccc(Br)cc3)cn12 | 80.7% (inactive) |
| C/C(=N\O)C1(O)CCCCC1 | 83.6% (inactive) |
| CC(C)(C(=O)c1cccnc1)c1cccnc1 | 99.5% (inactive) and 126% (inactive) |
| O=C1Cc2ccccc2C(=O)O1 | 89.1% (inactive) |
| C#CC(=O)Nc1cccc2c1cc(C)n2-c1nc2c(c(NCc3ccccc3)n1)CCCC2 | -40.1% (active) |
| CCc1ccccc1NC(=O)/C(C#N)=C/c1ccc(OC)cc1 | 138% (inactive) |
| Cc1nc2sc(C(=O)Nc3ccccc3)c(N)c2cc1C(=O)c1ccccc1 | 21.8% (inactive) |
| Cc1oc2nc[nH]c(=O)c2c1C(=O)/C=C/c1ccc(Cl)cc1 | -47.8% (active) |
| O=C1CCCN1c1cccc2cccnc12 | 101% (inactive) |
| O=C(Oc1cccc(OC(=O)c2ccccc2)c1)c1ccccc1 | 73% (inactive) and 114% (inactive) |
| O=C(OCc1ccccc1)c1ccccc1 | 132% (inactive) and 98.4% (inactive) |
| CC(=O)OC1Oc2ccccc2-c2oc(=O)c(-c3cc(=O)oc4cc(O)ccc34)cc21 (configuration not stated) | 47% (inactive) |
| N#CC1C(=O)c2ccccc2C1c1ccccc1 (configuration not stated) | 108% (inactive) and 103% (inactive) |
| CC[N+](CC)(CC(=O)Nc1c(C)cccc1C)Cc1ccccc1 | 79.6% (inactive) and 94.7% (inactive) |
| O=C(c1nn(-c2ccccc2)c2c1CC(NCc1ccc(F)cc1)CC2)N1CCCCC1 (configuration not stated) | 86.6% (inactive) |
| CCOC(=O)c1c2c(n3cccc(F)c13)C(=O)c1ncccc1C2=O | -25.8% (active) |
